Screening data deposited in PubChem BioAssay by National Center for Advancing Translational Sciences (NCATS).
D1 antag – Antagonist of Human D 1 Dopamine Receptor: qHTS | actives 3.2% (n = 360,000) | AID 504652, 2011 | D(1A) dopamine receptor (Homo sapiens), P21728 | HEK293 TREx D1 cells, calcium flux, dopamine EC80; active compounds read low | activity change, negative = inhibition, % at 10 µM; in the data active = activity change below about -30%; also: % is scaled to controls: 0 for no effect and ±100 for the full control effect
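Compound effects on dopamine-evoked calcium signalling were measured in tetracycline-induced HEK293 Trex D1 cells. Dopamine at EC80 followed a 180 s compound pre-read, and fluorescence was tracked kinetically for 180 s more.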
D1 PAM – Potentiators of Human D1 Dopamine Receptor: qHTS; D(1A) dopamine receptor (Homo sapiens), P21728; HEK293 TREx D1 cells, calcium flux, dopamine EC20 potentiation; potentiation, % at 10 µM; actives 0.036% (n = 360,000); in the data active = potentiation above about 30%; also: 0% is about no effect
TRHR PAM – qHTS for Small Molecule Agonists and Allosteric Enhancers of Human TRH Receptor: Primary Screen for Enhancers. Thyrotropin-releasing hormone receptor (Homo sapiens), P34981. TRHR cells, fluo-8 calcium fluorescence, EC20 TRH enhancement. enhancement, % at 2 µM. actives 0.66% (n = 360,000); in the data active = enhancement above about 30%; also: 0% is about no effect
Target sequence (P34981 whole entry, looked up): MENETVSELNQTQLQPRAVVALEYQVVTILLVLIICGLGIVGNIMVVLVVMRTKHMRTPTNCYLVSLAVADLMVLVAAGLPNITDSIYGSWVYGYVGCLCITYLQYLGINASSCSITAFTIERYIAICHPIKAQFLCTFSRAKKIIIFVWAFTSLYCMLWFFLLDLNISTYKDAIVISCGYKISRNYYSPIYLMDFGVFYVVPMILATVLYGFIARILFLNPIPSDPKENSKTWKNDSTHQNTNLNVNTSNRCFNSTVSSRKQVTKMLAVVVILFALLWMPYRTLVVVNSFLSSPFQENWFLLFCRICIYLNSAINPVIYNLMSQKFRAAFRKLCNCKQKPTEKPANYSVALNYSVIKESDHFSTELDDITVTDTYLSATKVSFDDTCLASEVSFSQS
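TRHR-expressing cells loaded with fluo-8 calcium dye were read kinetically (ex 480/em 530) during compound addition, then stimulated with an EC20 of TRH (10 nM final). Enhancement of the Gq-mediated intracellular calcium response was scored.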
D1 ag – Allosteric Agonists of the Human D1 Dopamine Receptor: qHTS; D(1A) dopamine receptor (Homo sapiens), P21728; HEK293 T-REx D1 cells, calcium flux, agonist mode; activation, % at 2 µM; actives 1% (n = 360,000); AID 504660, 2011; also: 0% is about no effect
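Inducible HEK293 T-REx D1 cells, force-coupled to calcium signalling, were plated at 4000 cells/well with tetracycline and held overnight at 30 C. After no-wash calcium dye loading, compound-evoked calcium rise over 180 s flagged agonists.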
TRHR agonist – qHTS for Small Molecule Agonists and Allosteric Enhancers of Human TRH Receptor: Primary Screen for Agonists; AID 493084, 2011; actives 0.18% (n = 360,000); TRHR cells, calcium flux fluo-8, FDSS agonist mode; activation, % at 2 µM; also: 0% is about no effect
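Agonist-mode FDSS calcium read (Ex 480/Em 530, 1 s cycles) in 1536-well TRHR cells with fluo-8 dye, after 10-cycle baseline and 23 nL compound addition; TRH at EC20 (10 nM final) added afterwards for the enhancer phase.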
* = called active by the depositor; . = no result given; ! = a repeat was not active. In the library only some 4.6% were active in any assay of this set; here they are far more common. Rule as the data show it, unless noted: active = activation above about 30%; inactive = the rest.

SMILES	D1 antag	D1 PAM	TRHR PAM	D1 ag	TRHR agonist
Cc1cc(C(=O)NNC(=S)NCc2ccccc2)cs1	3.5	1.9	0.9	1.1	-0.4
CCOC(=O)C1CCCN(S(=O)(=O)c2ccc3c4c(cccc24)C(=O)N3CC)C1 (stereo unspecified)	-32.4*	.	-4.2	9.6	0.1
COc1cccc(OCC(O)CN2CCC(Cc3ccccc3)CC2)c1 (stereo unspecified)	-31.3*	-5.8	-2.0	19.8	0.5
Nc1ccc(S(=O)(=O)NC2=NCCCCC2)cc1N	11.9	-5.0	10.0	3.3	1.7
Cc1cc(C)cc(NC(=S)N2CCN(C(=O)c3ccco3)CC2)c1	-38.7*	15.1	-1.9	-0.3	0.0
COc1ccc(-c2noc(CCC(=O)Nc3ccc(C(F)(F)F)cc3)n2)cc1	-18.5	-3.5	10.2	13.4	0.7
CN(C)CCNC(=O)C(=O)NCC(c1cccnc1)N1CCN(c2ccccc2)CC1 (stereo unspecified)	-32.8*	-3.8	7.9	5.2	0.2
O=C(Nc1ccc2c(c1)N(C1CCCC1)C(=O)c1ccccc1S2)c1cccc(F)c1	10.5	-0.3	3.2	6.0	0.8
NS(=O)(=O)c1ccc(CCNC(=O)COC(=O)C2CCC2)cc1	4.9	-2.0	33.2*	0.3	-0.1
NC(=O)c1cc2cc(Cl)ccc2oc1=Nc1cccc(C(F)(F)F)c1	-32.7*	-4.4	-3.6	-3.6	0.3
COc1ccc(CCNC(=O)CN2C(=O)COc3ccc(S(=O)(=O)N4CCOCC4)cc32)cc1OC	-52.2*	-2.0	-1.0	1.6	-0.1
CCN(CC)CCNC(=O)c1ccc(NC(=O)c2cc(-c3ccco3)nc3ccccc23)cc1	-39.8*	1.2	-4.9	2.0	0.7
CCOc1ccccc1NC(=O)CN1C(=O)CC(c2ccc(C)c(C)c2)=Nc2ccccc21	17.4	-1.6	5.2	2.0	0.9
CC1=C(c2ccc(C)cc2)S(=O)(=O)N(CC(=O)O)C1=O	-0.6	4.3	-0.8	6.2	0.7
COc1ccc(N2CCCC2)c(NC(=O)c2ccc([N+](=O)[O-])o2)c1	-35.7*	-11.2	2.0	4.3	0.5
CN1/C(=C\C=C2/SC(=S)N(CC(=O)O)C2=O)C(C)(C)c2ccccc21	-26.3	-9.9	-20.7	181.9*	111.8*
Cc1cc(C)c2nc(/N=C(\N)NC(=O)c3ccccc3)nc(C)c2c1	0.6	-6.5	3.8	5.1	0.5
CCOC(=O)c1cnc2ccc(Cl)cc2c1Nc1ccc(OCC)cc1	-57.5*	4.2	-3.8	2.6	0.2
Cc1ccn2c(=O)c(C(=O)NC(C)c3ccccc3)c(O)nc2c1 (stereo unspecified)	8.5	-6.8	3.0	1.8	-0.2
CN1CCC(N(C)S(=O)(=O)c2ccc(NC(=O)COc3ccc([N+](=O)[O-])cc3)cc2)CC1	-3.6	-8.4	-3.3	34.4*	1.9
CN1CCc2c(sc(NC(=O)c3cc4cc([N+](=O)[O-])ccc4s3)c2C(N)=O)C1	2.7	-1.1	-2.9	3.5	0.3
CCOC(=O)C1CCCN(CCC(=O)Nc2cccc(C)c2)C1 (stereo unspecified)	-37.7*!	-6.8	-0.1	4.5	-0.5
COc1ccc(-c2cc(C(F)(F)F)nc(NCc3ccccc3)n2)cc1OC	6.6	-0.3	-3.6	0.8	0.0
c1ccc(SCCCCNC2CCCC2)cc1	-10.4	-8.2	-4.9	11.2	1.6
O=C(Cc1cccs1)N1CCN=C1SCc1ccccc1Cl	-23.8	-2.6	-3.0	8.1	0.9
COc1cc(C(c2nnnn2C2CCCC2)N2CCc3ccccc3C2)ccc1O (stereo unspecified)	2.5	-0.9	3.1	-0.3	-0.2
CS(=O)(=O)N1CCCC(C(=O)Nc2ccccc2)C1 (stereo unspecified)	-5.1	-1.6	31.6*	3.3	0.2
COC(=O)c1ccc(OCC2c3cc(OC)c(OC)cc3CCN2C(=O)c2cccc(C)c2)cc1 (stereo unspecified)	-32.7*	-1.9	-4.3	3.5	-0.3
